This passage reports cytotoxicity call results from the antibiotic and cytotoxicity screens of Wong et al. (2023).

Hit rate of the full screen: of about 39,000 compounds, about 1,500 (3.8%) were called active. The full list was thinned out, with actives kept by preference.

The subject of this assay is HSkMC (human skeletal muscle cells). The experiment in a line: cytotoxicity call (relative viability < 0.9). As to conditions: 10 µM.
In the case of `C[C@H](CO)N1C[C@H](C)[C@@H](CN(C)C(=O)Nc2ccc(C(F)(F)F)cc2)Oc2c(NC(=O)NC3CCCCC3)cccc2C1=O`, the cytotoxicity call is “inactive”.
Turning to `C[C@H]1CCCCO[C@H](CN(C)C(=O)CCC(F)(F)F)[C@@H](C)CN([C@@H](C)CO)C(=O)c2cc(NC(=O)CCC(F)(F)F)ccc2O1`, the cytotoxicity call is “inactive”.
With `O=C(N[C@H](c1ccc2ccccc2n1)c1cccs1)C1CCN(Cc2cccc(C(F)(F)F)c2)CC1` the entry was “inactive”.
With `C[C@@H]1CN([C@H](C)CO)C(=O)c2cccc(NC(=O)Nc3ccccc3)c2O[C@@H]1CN(C)S(C)(=O)=O` the entry was “inactive”; with `C[C@H]1CN([C@@H](C)CO)C(=O)Cc2cc(NS(=O)(=O)c3ccc(Cl)cc3)ccc2O[C@H]1CN(C)Cc1ccc(Cl)c(Cl)c1`, “active”.
In the case of `C[C@@H]1CN([C@H](C)CO)C(=O)c2cc(NC(=O)Nc3cccc4ccccc34)ccc2O[C@@H]1CN(C)Cc1ccc(Oc2ccccc2)cc1`, the cytotoxicity call was “inactive”.
With `COc1ccc(NC(=O)Nc2ccc3c(c2)[C@H]2C[C@H](CC(=O)NCc4ccncc4)O[C@H](CO)[C@H]2O3)cc1` the entry was “inactive”.
In the case of `O=S(=O)(N1CCOCC1)N1CCCN(S(=O)(=O)N2CCOCC2)CC1`, the cytotoxicity call is “inactive”.
For the molecule `C[C@@H]1CN([C@@H](C)CO)C(=O)c2cc(NC(=O)C3CC3)ccc2O[C@H]1CN(C)S(=O)(=O)c1ccc(F)cc1`, the cytotoxicity call was “inactive”.
As for `C[C@H](CO)N1C[C@H](C)[C@H](CN(C)CC2CCCCC2)Oc2ccc(NC(=O)Nc3ccc(C(F)(F)F)cc3)cc2CC1=O`, the cytotoxicity call is “active”.
With `COCC#Cc1cnc2c(c1)C(=O)N([C@@H](C)CO)C[C@@H](C)[C@@H](CN(C)C(C)=O)O2` the entry was “inactive”; with `O=c1nc[nH]c2c1ncn2[C@H]1CC[C@@H](CO)O1`, “inactive”; with `C[C@@H]1CCCCO[C@@H](CN(C)Cc2ccc(Cl)c(Cl)c2)[C@H](C)CN([C@@H](C)CO)C(=O)c2cc(NS(=O)(=O)c3ccc(F)cc3)ccc2O1`, “active”.
Take `Cc1noc(C)c1NC(=O)Nc1ccc2c(c1)C(=O)N([C@@H](C)CO)C[C@H](C)[C@@H](CN(C)Cc1ccc3c(c1)OCO3)OCCCC[C@@H](C)O2`: the cytotoxicity call was “inactive”.
For the molecule `Cc1cc(C=Cc2ccc3cc(N(C)C)ccc3[n+]2C)c(C)n1-c1ccccc1.O=C([O-])c1cc2ccccc2c(Cc2c(O)c(C(=O)O)cc3ccccc23)c1O`, the cytotoxicity call is “active”.
For the molecule `COc1ccccc1C#Cc1ccc2c(c1)O[C@H](CN(C)Cc1cncnc1)[C@H](C)CN([C@@H](C)CO)S2(=O)=O`, the cytotoxicity call is “inactive”.
Regarding `Cc1ccc(S(=O)(=O)Nc2ccc3c(c2)CC(=O)N([C@@H](C)CO)C[C@H](C)[C@H](CN(C)Cc2ccc(C(F)(F)F)cc2)O3)cc1`, the cytotoxicity call was “active”.
Regarding `C[C@@H]1CN([C@H](C)CO)C(=O)c2cc(NS(=O)(=O)c3ccccc3)ccc2O[C@H]1CN(C)S(C)(=O)=O`, the cytotoxicity call was “inactive”.
On to `COc1ccc(S(=O)(=O)Nc2ccc3c(c2)CC(=O)N([C@@H](C)CO)C[C@H](C)[C@@H](CN(C)Cc2ccc(Cl)c(Cl)c2)O3)cc1`, for which the cytotoxicity call is “inactive”.
The value for `C[C@@H]1CN([C@H](C)CO)C(=O)Cc2cc(NC(=O)Nc3ccccc3)ccc2O[C@@H]1CN(C)Cc1ccc(Oc2ccccc2)cc1` was “active”; that for `COc1ccc(CN(C)C[C@H]2OCCCC[C@@H](C)Oc3ccc(NC(=O)Nc4ccc(C(F)(F)F)cc4)cc3C(=O)N([C@H](C)CO)C[C@H]2C)cc1` was “active”.
As for `C[C@H](CO)N1C[C@H](C)[C@H](CN(C)C(=O)Nc2ccc(F)cc2)OCCCC[C@H](C)Oc2ccc(NC(=O)Cc3ccccc3)cc2C1=O`, the cytotoxicity call is “inactive”.
On to `COc1ccc(S(=O)(=O)Nc2cccc3c2O[C@H](CN(C)S(C)(=O)=O)[C@H](C)CN([C@@H](C)CO)C3=O)cc1`, for which the cytotoxicity call was “inactive”.
Turning to `C=CCC[C@H](Cc1ccc(F)cc1)C(=O)OC[C@H](Cc1c[nH]c2ccccc12)NC(=O)[C@@H](CC=C)CC(=O)N(CCO)Cc1ccccc1`, the cytotoxicity call is “active”.
The value for `C[C@@H]1CCCCO[C@@H](CN(C)Cc2ccc3c(c2)OCO3)[C@H](C)CN([C@H](C)CO)C(=O)c2cc(NC(=O)Nc3ccc(C(F)(F)F)cc3)ccc2O1` was “active”.
The value for `CC(C)C(=O)NCc1nnnn1-c1ccccc1` was “inactive”; that for `COc1ccc(CN(C)C[C@@H]2Oc3ccc(NC(=O)Nc4cccc5ccccc45)cc3CC(=O)N([C@H](C)CO)C[C@H]2C)cc1` was “inactive”; that for `Cc1noc(C)c1NC(=O)Nc1cccc2c1O[C@H](CN(C)S(=O)(=O)c1ccccc1)[C@@H](C)CN([C@@H](C)CO)C2=O` was “inactive”.
As to `C[C@@H]1CCCCO[C@H](CN(C)Cc2ccc(C(=O)O)cc2)[C@H](C)CN([C@H](C)CO)C(=O)c2cc(NC(=O)c3ccccc3)ccc2O1`, the cytotoxicity call was “inactive”.
As to `C[C@@H]1CN([C@@H](C)CO)C(=O)Cc2cc(NC(=O)Nc3cccc4ccccc34)ccc2O[C@@H]1CN(C)Cc1ccc2c(c1)OCO2`, the cytotoxicity call is “inactive”.
Regarding `CC[C@@H](CO)NC(=O)c1ccc(N)cc1`, the cytotoxicity call was “inactive”.
With `CC(C)NC(=O)Nc1cccc2c1O[C@@H](CN(C)S(=O)(=O)c1ccccc1)[C@H](C)CN([C@H](C)CO)C2=O` the entry was “inactive”.
Turning to `COCC(=O)N1C[C@@H](C)[C@@H](OC)CN(C)C(=O)c2ccc(NC(=O)Nc3cccc(F)c3)cc2OC[C@@H]1C`, the cytotoxicity call was “inactive”.
For the molecule `C[C@H](O)C#Cc1ccc2c(c1)O[C@@H](CN(C)C(=O)Nc1ccccc1)[C@@H](C)CN([C@H](C)CO)S2(=O)=O`, the cytotoxicity call was “inactive”.
`Cc1noc(C)c1NC(=O)Nc1cccc2c1O[C@@H](CN(C)S(=O)(=O)c1ccccc1)[C@@H](C)CN([C@H](C)CO)C2=O`: the cytotoxicity call is “inactive”.
Consider `CS(=O)(=O)Cc1nc2ccccc2oc1=O`, for which the cytotoxicity call is “inactive”.
Regarding `C[C@@H]1CCCCO[C@@H](CN(C)S(=O)(=O)c2ccc(F)cc2)[C@H](C)CN([C@H](C)CO)C(=O)c2cc(NC(=O)Nc3ccc4c(c3)OCO4)ccc2O1`, the cytotoxicity call is “inactive”.
Take `Cc1noc(C)c1NC(=O)Nc1cccc2c1O[C@@H](CN(C)Cc1ccc(Oc3ccccc3)cc1)[C@@H](C)CN([C@H](C)CO)C2=O`: the cytotoxicity call was “inactive”.
Turning to `C[C@H](CO)N1C[C@H](C)[C@H](CN(C)S(=O)(=O)c2cccs2)OCCCC[C@H](C)Oc2ccc(NC(=O)Nc3cccc4ccccc34)cc2C1=O`, the cytotoxicity call is “active”.
As to `O=C(CN1CCOCC1)NCC[C@H]1CC[C@H](NC(=O)c2ccccc2F)[C@H](CO)O1`, the cytotoxicity call is “inactive”.
On to `C[C@@H]1CN([C@@H](C)CO)C(=O)c2cc(NS(=O)(=O)c3cn(C)cn3)ccc2O[C@H]1CN(C)Cc1ccc(C(=O)O)cc1`, for which the cytotoxicity call is “inactive”.
`C[C@@H]1CN([C@H](C)CO)C(=O)c2cc(NS(=O)(=O)c3cccs3)ccc2O[C@@H](C)CCCCO[C@@H]1CN(C)S(C)(=O)=O`: the cytotoxicity call was “inactive”.
For the molecule `C[C@H]1CN([C@@H](C)CO)S(=O)(=O)c2ccc(C#Cc3ccncc3)cc2O[C@H]1CN(C)C(=O)C1CCOCC1`, the cytotoxicity call is “inactive”.
Turning to `O=C(C[C@H]1C[C@H]2c3cc(NC(=O)NC4CCCC4)ccc3O[C@H]2[C@H](CO)O1)NCCN1CCCCC1`, the cytotoxicity call is “inactive”.
With `C[C@@H]1CN([C@@H](C)CO)C(=O)Cc2cc(NC(=O)Cc3ccccc3)ccc2O[C@H]1CN(C)Cc1ccc(Cl)c(Cl)c1` the entry was “inactive”; with `C[C@@H]1CCCCO[C@@H](CN(C)Cc2ccc3c(c2)OCO3)[C@@H](C)CN([C@H](C)CO)C(=O)c2cc(NS(=O)(=O)c3ccccc3)ccc2O1`, “inactive”.
As for `COc1ccc(S(=O)(=O)N(C)C[C@@H]2Oc3ccc(NS(=O)(=O)c4ccc(F)cc4)cc3CC(=O)N([C@H](C)CO)C[C@H]2C)cc1`, the cytotoxicity call is “inactive”.
As to `C[C@H]1CN([C@@H](C)CO)S(=O)(=O)c2ccc(-c3cccnc3)cc2O[C@@H]1CN(C)C(=O)c1cccc(F)c1`, the cytotoxicity call is “inactive”.
As for `COc1ccc(NC(=O)N(C)C[C@H]2Oc3ccc(NC(=O)C4CC4)cc3C(=O)N([C@H](C)CO)C[C@H]2C)cc1`, the cytotoxicity call is “inactive”.
Consider `C[C@H](CO)N1C[C@H](C)[C@H](CN(C)Cc2ccc(C(F)(F)F)cc2)Oc2ccc(NC(=O)Cn3cnnn3)cc2CC1=O`, for which the cytotoxicity call was “inactive”.
Take `C[C@@H]1CN([C@@H](C)CO)C(=O)c2cc(NC(=O)Nc3ccc(F)cc3)ccc2O[C@@H](C)CCCCO[C@@H]1CN(C)S(=O)(=O)c1ccccc1`: the cytotoxicity call is “inactive”.
For `COc1ccc(S(=O)(=O)Nc2cccc3c2O[C@@H](CN(C)CC2CC2)[C@@H](C)CN([C@H](C)CO)C3=O)cc1`, the cytotoxicity call is “inactive”.
With `COc1ccc(NC(=O)Nc2ccc3c(c2)C(=O)N([C@@H](C)CO)C[C@@H](C)[C@@H](CN(C)C(=O)NC2CCCCC2)OCCCC[C@@H](C)O3)cc1`, the cytotoxicity call was “active”.
`CC(C)NC(=O)N(C)C[C@@H]1Oc2ccc(NS(=O)(=O)c3cn(C)cn3)cc2CC(=O)N([C@@H](C)CO)C[C@@H]1C`: the cytotoxicity call was “inactive”.
With `Cn1cnc(S(=O)(=O)N2C[C@@H](O)COC[C@@H]3O[C@@H](CC(=O)NC4Cc5ccccc5C4)CC[C@H]32)c1` the entry was “inactive”.
The value for `C[C@H]1CN([C@@H](C)CO)C(=O)Cc2cc(NS(=O)(=O)c3ccc(F)cc3)ccc2O[C@H]1CN(C)Cc1ccc(Cl)c(Cl)c1` was “inactive”; that for `CCCNC(=O)N(C)C[C@@H]1Oc2cc(C#Cc3cccc(F)c3)ccc2S(=O)(=O)N([C@@H](C)CO)C[C@H]1C` was “inactive”; that for `CO[C@@H]1CN(C)C(=O)c2cc(NS(=O)(=O)c3ccccc3C)ccc2OC[C@H](C)N(S(C)(=O)=O)C[C@H]1C` was “inactive”.
As to `Cc1cccc(-n2cc(CN)cn2)c1`, the cytotoxicity call is “inactive”.
`CC(C)NC(=O)Nc1ccc2c(c1)C(=O)N([C@H](C)CO)C[C@@H](C)[C@@H](CN(C)Cc1ccc(Oc3ccccc3)cc1)O2`: the cytotoxicity call was “inactive”.
Take `COCCOC(=O)N1C(=O)[C@@]2(c3cc(C#Cc4ccc(OC)cc4)ccc31)[C@H](c1ccccc1OCCO)N1[C@H](c3ccccc3)[C@H](c3ccccc3)OC(=O)[C@H]1[C@@H]2C(=O)N1CCN(c2ncccn2)CC1`: the cytotoxicity call was “inactive”.
With `C[C@H]1CN([C@@H](C)CO)C(=O)c2cc(Br)cnc2O[C@@H]1CN(C)Cc1cccc(C(=O)O)c1` the entry was “inactive”; with `O=C(C[C@@H]1C[C@H]2c3cc(NS(=O)(=O)c4ccc(F)cc4)ccc3O[C@H]2[C@@H](CO)O1)NC1CCCCC1`, “inactive”.
With `COc1ccccc1-c1ccc2c(c1)O[C@@H](CN(C)S(=O)(=O)c1ccccc1)[C@H](C)CN([C@@H](C)CO)S2(=O)=O` the entry was “inactive”.
The value for `C[C@@H]1CN([C@@H](C)CO)C(=O)c2cc(NC(=O)c3ccccc3)ccc2O[C@@H](C)CCCCO[C@H]1CN(C)CC1CCCCC1` was “inactive”; that for `C[C@H]1CN([C@@H](C)CO)C(=O)Cc2cc(NC(=O)Nc3ccccc3)ccc2O[C@@H]1CN(C)Cc1ccc(Cl)c(Cl)c1` was “active”; that for `C[C@@H]1CN([C@H](C)CO)C(=O)c2c(c3ccccc3n2C)-c2ccccc2CO[C@@H]1CN(C)C(=O)[C@H](C)c1ccccc1` was “active”.
